Our source for the outcome and AC50 values is PubChem BioAssay (EPA / NIEHS).

Calls of active or inactive are those of the source. How the source made its calls: active means hit-call score of the fitted dose curve at least 0.9, where 1 is the maximum; inactive means score below 0.9.

The nature of the first assay: ATG_E_Box_CIS: Attagene CIS-FACTORIAL HepG2 Assay for human Enhancer Box (E-box) (AID 2282936). The settings on record: HepG2 E-box cis-reporter transcription, actives raise or lower the signal. In outline:
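DMSO served as negative control and baseline for bidirectional fitting. Human hepatoma HepG2 cells, transiently transfected with cis-reporter constructs, were dosed 24 h; reporter mRNA read by RT-PCR and capillary electrophoresis.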
For `CCO[Si](CCCNC(N)=O)(OCC)OCC`, the result was inactive. Consider `C[C@]12CC[C@@H]3c4ccc(O)cc4CC[C@H]3[C@@H]1CCC2=O`, for which the outcome was inactive. What is called AC50 is the midpoint of the concentration-response curve, whichever way the signal moves. As to `COc1cccc([C@H](O)C2CCN(CCc3ccc(F)cc3)CC2)c1OC`, the AC50 is 100 µM (active).

Another assay is described as follows: ATG_M_61_CIS: Attagene CIS-FACTORIAL HepG2 Assay for M61 Transcription Factor (Internal Marker) (AID 2282937). The note with it: HepG2 Attagene CIS-FACTORIAL M61 internal marker reporter; actives raise or lower the signal. In outline: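 HepG2 cells transiently transfected with multiplexed cis-promoter reporter units reporting endogenous transcription factor activity, measured 24 h after dosing. Reporter mRNA quantified by RT-PCR and capillary electrophoresis; bidirectional fit against DMSO baseline.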
As for `CC1=CC(=O)/C(=C(/C)O)C(=O)O1`, the molecule was called inactive.

`Cc1oc2c(NC(=O)c3c(Cl)cccc3Cl)cccc2c1C(C)(C)O`: the outcome was inactive. `CCCCCCCCCC(=O)O`: the outcome was inactive. As for `COc1ccc2cc(S(=O)(=O)N[C@H](CC(=O)N[C@H](Cc3ccc(CN4[C@H](C)CCC[C@@H]4C)cc3)C(=O)N(C)C(C)C)c3ccc4c(c3)OCO4)ccc2c1`, the result was inactive. Regarding `c1ccc2n[nH]nc2c1`, the molecule was classed as inactive.

Regarding `CN1C(=O)CC[C@H]1c1cccnc1`, the result was inactive. On the same count and under the same terms, next, `O=C(O)Cn1c(=O)n(Cc2ccc(Br)cc2F)c(=O)c2ccc(Cl)cc21`: “inactive”; `CCCCCCCCCCCCO`: “inactive”; `COc1cc(C(=O)NC2CCN(C)CC2)ccc1Nc1ncc2c(n1)N(C1CCCC1)CC(F)(F)C(=O)N2C`: “inactive”. In the case of `O=C(OCCCCCCOC(=O)c1ccccc1)c1ccccc1`, the result was inactive. Regarding `CC(C)(C)c1csc(-c2cc3cc(OCc4ccccc4CC(=O)O)ccc3o2)n1`, the result was inactive. With `O=C=NCCCCCCN=C=O`, the result was inactive. In the case of `O=C1c2ccccc2C(=O)N1CCc1noc(-c2ccc(CN3CCCCCC3)s2)n1`, the call was inactive.

Regarding `CCCCCCCCCCCC[N+](C)(C)C`, the molecule was called inactive. As to `CC(=O)N1CCN(c2ccc(OC[C@H]3CO[C@](Cn4ccnc4)(c4ccc(Cl)cc4Cl)O3)cc2)CC1`, the molecule was called inactive. For `NCc1cccc(C2CCN(C(=O)c3ccc(C#Cc4ccccc4F)o3)CC2)c1`, the call was inactive.

Consider `O=C1O[C@H]([C@@H](O)CO)C(O)=C1O`, for which the molecule was called inactive. Regarding `Cc1occc1C(=O)Nc1ccc(C(=O)N2CCC(F)(F)/C(=C\C(=O)N3CCC(N4CCCCC4)CC3)c3ccccc32)cc1`, the result was inactive. For `CC(C)(C)c1cc(/C=C2\SC(N)=NC2=O)cc(C(C)(C)C)c1O`, the molecule was classed as inactive.

Turning to `CCCC(=O)OCCC(C)C`, the outcome was inactive.

Regarding `Cc1ncc(CO)c(CO)c1O`, the call was inactive. As for `CCN(CC)C(=O)c1cc(S(=O)(=O)Cc2ccccc2)c(N2CCC(c3ccccc3)CC2)cc1N(CC)CCN(C)C`, the outcome was inactive. In the case of `CCCCOC(=O)CC(CC(=O)OCCCC)(OC(C)=O)C(=O)OCCCC`, the call was inactive. On the same count and under the same terms, next, `Cc1ccc2oc(CN(Cc3ccccc3)C(=O)Nc3c(F)cc(F)cc3F)c(-c3ccc(Cl)cc3)c2c1`: “inactive”; `CCCCCCCCOC(=O)c1cc(O)c(O)c(O)c1`: “inactive”; `O=c1[nH]sc2ccccc12`: “inactive”. As for `CCCCCCCCOc1ccc(C(=O)c2ccccc2)c(O)c1`, the call was inactive. Same read-out and setting: in the case of `CN1C(=O)N(c2ccccc2Br)Cc2cnc(Nc3ccc4c(c3)OCC(CO)O4)nc21` (stereo unspecified) it was “inactive”; in that of `Clc1ccccc1C(c1ccccc1)(c1ccccc1)n1ccnc1`, “inactive”. `CC(O)CC(C)(C)O` (stereo unspecified): the molecule was called inactive. For the molecule `CCOC(=O)O[C@H](C)OC(=O)c1ccc2c(c1)cc(C(=O)NC1CCN(C(C)C)CC1)n2Cc1cc(-c2ccc(Cl)s2)on1`, the outcome was inactive. For the molecule `O=CCCCC=O`, the outcome was inactive. In the case of `CC(C)(c1cc(Br)c(O)c(Br)c1)c1cc(Br)c(O)c(Br)c1`, the molecule was called inactive. Same read-out and setting: in the case of `Cc1cccc2ccccc12` it was “inactive”; in that of `CC(C)(O)c1ccc(CNC(=O)c2cccnc2Oc2ccc3nonc3c2)cc1`, “inactive”. Consider `CCO[Si](CCCNC(N)=O)(OCC)OCC`, for which the call was inactive.

Take `C[C@]12CC[C@@H]3c4ccc(O)cc4CC[C@H]3[C@@H]1CCC2=O`: the molecule was called inactive. In the case of `COc1cccc([C@H](O)C2CCN(CCc3ccc(F)cc3)CC2)c1OC`, the molecule was called inactive.
